The list is not random: actives were taken first. Their share in the collection is about 4.2%.
GDH-TPI counter-1 – GDH-TPI coupling enzyme inhibitors, primary screen, artefact control for M. tuberculosis FBA inhibitor project, biochemical, absorbance, full deck; actives 1.2% (n = 360,000); inhibition, % at 4.8 µM; GDH-TPI coupled enzyme counterscreen, NADH absorbance; in the data active = inhibition above about 30%;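 note: 0% = DMSO wells and 100% = wells lacking the enzyme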
CCHF vOTU inh – CCHFV vOTU protease inhibitors, primary screen, biochemical, Pep-AMC substrate, fluorescence; Crimean-Congo hemorrhagic fever virus L polyprotein viral ovarian tumor (vOTU) protease …; inhibition, % at 11.5 µM; actives 0.55% (n = 370,000); AID 651958, 2012; in the data active = inhibition above about 30%; note: 0% = vehicle wells with enzyme and 100% = no enzyme wells
Mtb FBA inh – Mtb FBA enzyme inhibitors, primary screen, biochemical, fluorescence, strain H37Rv | AID 588726, 2011 | inhibition, % at 1 µM | Fructose-bisphosphate aldolase (Mycobacterium tuberculosis (strain ATCC 25618 / H37Rv)), … | purified M. tuberculosis FBA, fluorescence read-out | actives 2.3% (n = 360,000);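 note: 0% = vehicle and 100% = reference inhibitor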
RecA splice inh – Mtb RecA intein splicing inhibitors, primary screen, biochemical, fluorescence, HTS | Protein RecA (Mycobacterium tuberculosis (strain ATCC 25618 / H37Rv)), P9WHJ3 | cell-free RecA intein splicing | inhibition, % (test concentration not listed) | actives 0.75% (n = 290,000) | AID 2221, 2009; in the data active = inhibition above about 30%;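 note: 0% = vehicle wells and 100% = reference inhibitor control wells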
Target sequence (P9WHJ3 whole entry, looked up, canonical isoform): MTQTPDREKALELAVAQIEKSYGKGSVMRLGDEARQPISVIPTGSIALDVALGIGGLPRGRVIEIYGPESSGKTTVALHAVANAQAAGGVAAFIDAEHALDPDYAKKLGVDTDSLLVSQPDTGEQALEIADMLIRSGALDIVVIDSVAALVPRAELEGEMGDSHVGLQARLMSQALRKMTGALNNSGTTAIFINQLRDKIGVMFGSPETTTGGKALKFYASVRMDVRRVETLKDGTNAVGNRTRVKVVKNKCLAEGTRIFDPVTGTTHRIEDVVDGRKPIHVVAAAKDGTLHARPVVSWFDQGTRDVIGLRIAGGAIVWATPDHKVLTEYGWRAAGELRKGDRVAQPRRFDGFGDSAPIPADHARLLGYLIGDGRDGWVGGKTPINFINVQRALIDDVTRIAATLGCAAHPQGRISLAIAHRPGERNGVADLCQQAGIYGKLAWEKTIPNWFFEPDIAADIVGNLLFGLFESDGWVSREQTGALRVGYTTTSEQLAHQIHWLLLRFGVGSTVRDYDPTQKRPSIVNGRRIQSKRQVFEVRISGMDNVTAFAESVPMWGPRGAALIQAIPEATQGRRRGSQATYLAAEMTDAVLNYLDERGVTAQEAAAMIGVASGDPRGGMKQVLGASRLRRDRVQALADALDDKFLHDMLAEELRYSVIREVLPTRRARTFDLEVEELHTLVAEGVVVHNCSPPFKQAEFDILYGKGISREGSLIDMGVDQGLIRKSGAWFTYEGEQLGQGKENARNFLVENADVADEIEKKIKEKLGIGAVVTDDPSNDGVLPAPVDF
Mtb FBA inh conf – M. tuberculosis aldolase blockers, biochemical, fluorescence, strain H37Rv, confirmation. shares compounds with Mtb FBA inh. purified M. tuberculosis FBA, fluorescence read-out. inhibition, % at 1 µM. actives 78% (n = 5,600). AID 651616, 2012;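 note: 0% = vehicle wells and 100% = reference inhibitor wells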
GDH-TPI counter-2 – GDH-TPI coupling enzyme inhibitors, artefact control for M. tuberculosis FBA inhibitor project, biochemical, fluorescence, high throughput. shares compounds with Mtb FBA inh. GDH-TPI coupled enzyme counterscreen. inhibition, % at 1 µM. actives 81% (n = 5,600). AID 652141, 2013; in the data active = inhibition above about 10%
GDH-TPI DR – GDH-TPI coupling enzyme inhibitors, dose response, artefact control for M. tuberculosis FBA inhibitor project, biochemical, fluorescence, IC50. shares compounds with Mtb FBA inh. GDH-TPI coupled enzyme assay, artifact counterscreen. IC50, µM. actives 79% (n = 170). AID 652145, 2013; call rule not given here
* marks the source's active call; other numbers are inactive results; x = no result shown; + = active, no number. Cut-off read from the data, not from the text of the source, unless noted: active = inhibition above about 27%; inactive = the rest.

SMILES | GDH-TPI counter-1 | CCHF vOTU inh | Mtb FBA inh | RecA splice inh | Mtb FBA inh conf | GDH-TPI counter-2 | others
Cc1cc(N2CCN(C)CC2)nc2ccc(NC(=O)CCC(=O)N3CCN(c4ccc([N+](=O)[O-])cc4)CC3)cc12 | 8 | 9 | -5 | 1 | x | x
CCOC(=O)c1[nH]c2ccc(OC)cc2c1NC(C)=O | 8 | -22 | 34* | 0 | 5 | -2
COc1ccc(CC2=C(O)c3ccccc3C(=O)C2=O)cc1 | 4 | -5 | -4 | 2 | x | x
CCn1cnc2c(oc3ccccc32)c1=O | 1 | -4 | 44* | 1 | 177* | 127*
N#Cc1ccc(OCC(=O)NNC(=O)C2CCCCC2)cc1 | 8 | -8 | 30* | x | 2 | 0
COCCCNC(=O)Cn1cnc2sc(C)c(S(=O)(=O)N3CCN(c4ncccn4)CC3)c2c1=O | 4 | -1 | 27* | 0 | + | +
COc1ccc(-c2nc(CS(=O)(=O)CC(=O)NC3CCC(C)CC3)c(C)o2)cc1 (stereo not given) | 8 | -2 | 3 | 0 | x | x
O=C(Nc1ccc(-c2nc3ncccc3o2)cc1)c1ccco1 | 45* | -1 | 27* | 0 | 58* | 50*
CC1CCc2c(sc(NC(=O)CSc3ncn[nH]3)c2C#N)C1 (stereo not given) | 5 | 6 | -2 | 0 | x | x
COc1cccc(C(=O)OCC(=O)N2CCc3ccccc3C2)c1 | 1 | -3 | -3 | x | x | x
CCCCc1cc(=O)oc2cc(C)cc(OCC(=O)NC(Cc3ccc(Cl)cc3)C(=O)O)c12 (stereo not given) | 7 | 2 | 63* | -1 | 105* | 68*
O=C(c1ccco1)N1CCN(C(=O)c2cccn3c(=O)c4c5c(sc4nc23)CCCC5)CC1 | 28 | -9 | 34* | x | 189* | 145*
C/C(=N\NC(=O)c1ccccc1)c1ccc2c(c1)OCO2 | -6 | -1 | 1 | -2 | x | x
O=C(Nc1ccc(C(F)(F)F)cc1)OC1CC2CC1[C@H]1CCCCN1C2 (stereo not given in full) | x | 10 | x | x | x | x
CCOC(=O)c1[nH]c2ccc(OC)cc2c1NC(=O)c1ccccc1C(=O)O | 1 | -15 | 30* | -4 | 31* | 31*
COc1ccc2c(CN3CCCCCCC3)cc(=O)oc2c1 | x | -46 | 82* | x | 1 | 0
Cc1cc(C)cc(Cn2c3ccc(NC(=S)NC4CCCCC4)cc3c(=O)n2C)c1 | 4 | -26 | 17 | x | x | x
Cc1cc(C)c2cc(C#N)c(NCCCNC(=O)CCC(=O)O)nc2c1 | 12 | -28 | 42* | -49 | 44* | 36*
C=CCn1c(SCC(=O)N(CC)C2CCS(=O)(=O)C2)nc2cc(C(=O)O)ccc2c1=O (stereo not given) | 5 | 7 | 32* | x | 111* | 89*
C#CCN(C[C@@H]1[C@@H](OC(=O)NCc2ccc(OC)c(OC)c2)[C@@H](OC(=O)NCc2ccc(OC)c(OC)c2)CN(C(=O)OC(C)C)N1C(=O)OC(C)C)S(=O)(=O)c1ccc(C)cc1 | 8 | 10 | -3 | x | x | x
CC(C)(C)NC(=O)c1nc2nc(-c3ccccc3)cc(C(F)(F)F)n2n1 | 1 | -28 | 32* | 8 | 91* | 62*
COC(=O)C1=CN(C)C=C(C(=O)OC)C1c1ccsc1 | 3 | -131 | 70* | -92 | 116* | 118*
Fc1ccc(C2=NN(c3ccccc3)C(c3ccco3)C2)cc1 (stereo not given) | 2 | -33 | 48* | -2 | 60* | 48*
CC(C)(C)NCc1cccn1-c1sc2c(c1C#N)CCCC2 | 12 | 12 | 76* | 1 | 66* | 52*
CS(=O)(=O)c1ccc2nc(NC(=O)c3cc([N+](=O)[O-])cc([N+](=O)[O-])c3)sc2c1 | 15 | -4 | -5 | -3 | x | x
SMILES | GDH-TPI counter-1 | CCHF vOTU inh | Mtb FBA inh | RecA splice inh | Mtb FBA inh conf | GDH-TPI counter-2 | others
COCCn1c(=O)[nH]c2cc(C(=O)N3CCN(c4cccc(C)c4C)CC3)ccc2c1=O | 1 | -3 | -1 | x | x | x
CC(C)Cn1c(N)c(C(=O)COC(=O)c2cccn2C)c(=O)n(C)c1=O | 27 | 2 | 4 | x | x | x
Cc1ccc2nc(N/N=C/c3ccccc3C#N)nc(-c3ccccc3)c2c1 | 22 | x | 1 | -3 | x | x
CC(=O)c1c(O)c(C)c(O)c2c1OC1=CC(=O)C(C(C)=O)C(=O)[C@@]12C (stereo not given in full) | 15 | 13 | -1 | -3 | x | x
CN(C)c1ccc(CNc2ccc3c(c2)ncn3C(C)(C)C)cc1 | 11 | -16 | 5 | -2 | x | x
O=c1nc2c(-c3ccccc3F)n[nH]n2c2ccccc12 | -2 | -6 | 49* | 0 | 77* | 57*
COCCn1cc(C(=O)N2CCCC(C)C2)c2c3ccccc3n(C)c2c1=O (stereo not given) | 15 | -42 | 45* | 2 | 0 | -5
CN(C)C=NC(=O)c1cc(C(=O)c2ccccc2)c[nH]1 | 12 | 3 | 3 | -1 | x | x
CC(=O)c1cccc(NC(=O)NC2CC(=O)N(c3ccc4c(c3)OCCO4)C2)c1 (stereo not given) | -1 | 9 | 1 | -1 | x | x
CCc1ccc2oc(=O)cc(CN3CCN(Cc4ccccc4)CC3)c2c1 | 6 | -4 | 1 | 0 | x | x
O=C(NC(c1ccc(Cl)cc1)c1c(O)ccc2ccccc12)c1ccccc1 (stereo not given) | 12 | -8 | -1 | x | x | x
C#CCN(C[C@H]1[C@H](OC(=O)NCc2ccccc2F)[C@H](OC(=O)NCc2ccccc2F)C[C@@H](C(=O)OC)[C@H]1C(=O)OC)S(=O)(=O)c1ccc(C)cc1 | 10 | 16 | -1 | x | x | x
CCc1ccc2oc(-c3ccc(NC(C)=O)cc3)nc2c1 | -5 | -35 | 69* | 1 | 181* | 126*
Cc1sc2ncnc(SCC(=O)N3CCCC(C(N)=O)C3)c2c1C (stereo not given) | -8 | -9 | -2 | 0 | x | x
Cc1cccc(NS(=O)(=O)c2ccccc2)n1 | 2 | -8 | 29* | -1 | 69* | 59*
Cc1cccc(C(=O)Nc2ccc(S(=O)(=O)N3CCOCC3)cc2)c1[N+](=O)[O-] | 12 | 6 | 2 | 1 | x | x
CCc1[nH]nc2c1C1(CCOC1C)C(C#N)=C(N)O2 (stereo not given) | 1 | -17 | 0 | 2 | x | x
Nc1c(Cl)cc(Cl)cc1C(=O)OCC(=O)N1CCOCC1 | 4 | -140 | 101* | -2 | + | +
O=C1c2ccccc2NC(c2ccccc2)N1/N=C/c1ccccc1 (stereo not given) | 1 | 14 | 7 | 4 | x | x
CCc1ccc2c(c1)NC(=O)C2(C)Cc1ccccc1C#N (stereo not given) | 0 | 5 | -2 | x | x | x
CC(=O)N1CCN(C(=O)c2cc(-c3cccc4ccccc34)nc3ccccc23)CC1 | 6 | -11 | 6 | 0 | x | x
